In the library only some 21% were active in any assay of this set; here they are far more common.
SARS PLpro yeast – qHTS of Yeast-based Assay for SARS-CoV PLP | S. cerevisiae expressing SARS-CoV PLpro, growth rescue | Potency, µM (titrated, usually from 32.9 µM), most hits filed as activators | 0.19% of 330,000 active | AID 485353, 2010; note: nearly all actives have a fitted effect of over 55% in size
Pf growth 96h – Primary qHTS for delayed death inhibitors of the malarial parasite plastid, 96 hour incubation; AID 504834, 2011; 6.9% of 320,000 active; Potency, µM (series often up to 28.7 µM), usual class: inhibitors; P. falciparum luciferase reporter growth, 96 h; active = well fitted inhibition curve with a large enough effect; inconclusive = small, poorly fitted or top-dose-only effect, or another doubt; inactive = no such curve, though single readings can be large or run the other way
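96 h incubation, 37 C, 5% CO2, of luciferase-reporter P. falciparum-infected RBCs (2% hematocrit, 0.05% parasitemia final) with test compounds; endpoint luminescence.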
CHX counter – Cycloheximide Counterscreen for Small Molecule Inhibitors of Shiga Toxin. max response, %. cell reporter, cycloheximide protein synthesis inhibition counterscreen. AID 2314, 2010. 12% of 300,000 active; in the data active = max response mostly above about 13%, no sharp cut-off; inactive = mostly below about 14%; note: read at 38.3 µM for the half of the compounds with a filed dose
Shiga inhibitor – A qHTS for Small Molecule Inhibitors of Shiga Toxin; Vero cells, Shiga toxin protein synthesis inhibition reporter; inhibition, % at 38.7 µM; 9.2% of 290,000 active; in the data active = inhibition mostly above about 28%, no sharp cut-off; inactive = mostly below about 43%
NS1 function inh – qHTS Assay for Inhibitors of Influenza NS1 Protein Function; Potency, µM (series often up to 46.1 µM); 0.4% of 270,000 active; AID 2326, 2010; note: actives are rising curves; nearly all actives have a fitted effect of over 50% in size
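OD600 was taken as the measure of yeast growth restored by compound in an NS1-expressing S. cerevisiae strain. Cells had been washed out of glucose medium and diluted 1:100 into galactose -URA medium, pH 6.0.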
Pf growth 48h – Primary qHTS for delayed death inhibitors of the malarial parasite plastid, 48 hour incubation; P. falciparum luciferase growth in erythrocytes, 48 h; Potency, µM (series often up to 28.7 µM), usual class: inhibitors; 5.9% of 310,000 active; AID 504832, 2011; active = well fitted inhibition curve with a large enough effect; inconclusive = small, poorly fitted or top-dose-only effect, or another doubt; inactive = no such curve, though single readings can be large or run the other way
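Luminescence readout; reporter = integrated firefly luciferase in P. falciparum. RBC culture at 2% hematocrit, 0.1% parasitemia final, 37 C/5% CO2; decreased signal taken as growth inhibition.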
Large screens that a line does not name were inactive. Unless noted, calls come from the whole dose curve.

CN(C)S(=O)(=O)c1ccc(Cl)c(C(=O)OCC(=O)NC(=O)NC2CCCC2)c1	none (no result: CHX counter, Shiga inhibitor, NS1 function inh)
Cc1ccccc1C1CC(=O)Oc2ccc(C(C)(C)C)cc21 (stereo not given)	none (no result: SARS PLpro yeast, Pf growth 96h, NS1 function inh, Pf growth 48h)
COc1ccc(Cn2c(SCC(=O)NCc3ccco3)nc3ccsc3c2=O)cc1	CHX counter 17, Pf growth 48h 13µM
CCO[C@H]1OC(C(=O)N2CCN(Cc3ccc4c(c3)OCO4)CC2)=C[C@@H](C2CCCCC2)[C@@H]1CCCO	Pf growth 96h 4.1µM, Pf growth 48h inconclusive
CCN(CC)c1ccc(/C=C2\SC(=O)N(C(C)C)C2=O)o1	Pf growth 96h inconclusive, Pf growth 48h inconclusive
CC(C)(C)c1ccc(OC(=O)c2ccc(-n3cncn3)nc2)cc1	none (no result: NS1 function inh)
O=C(CSc1nncs1)Nc1ccc2c(c1)OCO2	CHX counter 25.0 (no result: NS1 function inh)
Cc1cc(C(=O)NCC2CCCCC2)ccc1[N+](=O)[O-]	CHX counter 24, Shiga inhibitor 84
O=C(Nc1ccccc1C(=O)N1CCCCCC1)c1cccc(S(=O)(=O)N2CCOCC2)c1	Pf growth 96h inconclusive, Pf growth 48h 11.7µM
CC(=O)Nc1cc(C(=O)OCC(=O)c2ccc(Cl)cc2Cl)ccc1C	none
CCNC(=O)C1CC(=O)N(Cc2ccc(F)cc2)C(=Nc2ccc(OC)cc2)S1 (stereo not given)	Pf growth 96h inconclusive, Pf growth 48h 7.4µM
CCOc1ccc2oc(C(=O)N(C)CC(=O)Nc3ccc(OCC)c(OCC)c3)c(C)c2c1	Pf growth 96h 12µM, Pf growth 48h inconclusive (no result: CHX counter, Shiga inhibitor, NS1 function inh)
Nc1nc(SCc2ccccc2Cl)cc(C(=O)O)n1	none (no result: SARS PLpro yeast, Pf growth 96h, CHX counter, Shiga inhibitor, Pf growth 48h)
CN1CCN(C(=O)c2cccc(COc3cc(Cl)ccc3Cl)c2)CC1	CHX counter 48.0, Shiga inhibitor 102.6 (no result: Pf growth 96h)
CN1CCN(C(=S)c2ccc(-c3cccc(Cl)c3Cl)o2)CC1	CHX counter 39.9, Shiga inhibitor active
Oc1cccc(NC(=S)N=Nc2c(O)[nH]c3ccccc23)c1	CHX counter 42, Shiga inhibitor 62
CCOC(=O)C1=C(C)NC2=C(C(=O)CC(C)(C)C2)C1c1coc2ccccc2c1=O (stereo not given)	Pf growth 48h inconclusive
COc1ccc(NC(=O)CCOc2ccccc2C)cc1S(=O)(=O)N1CCCCC1	Pf growth 96h inconclusive, Pf growth 48h 12µM (no result: CHX counter, Shiga inhibitor, NS1 function inh)
CCn1c(SCC(=O)c2c(N)n(C3CC3)c(=O)[nH]c2=O)nnc1-c1ccoc1C	Pf growth 96h inconclusive, Pf growth 48h inconclusive (no result: CHX counter, Shiga inhibitor, NS1 function inh)
COc1ccccc1N1CCN(C2CCCN(Cc3ccc(Cl)cc3)C2)CC1 (stereo not given)	Pf growth 96h 13.1µM
CCN(CC)S(=O)(=O)c1ccc(N2CCN(c3cccc(OC)c3)CC2)c([N+](=O)[O-])c1	Pf growth 96h 9.28µM, Pf growth 48h inconclusive
Cc1cccc(C2Nc3ccccc3C(=O)N2c2ccccc2)n1 (stereo not given)	none (no result: Pf growth 96h)
COc1ccc(C2SCCN2C(=S)Nc2ccc(Cl)cc2)cc1 (stereo not given)	Pf growth 96h inconclusive, CHX counter 28.8, Pf growth 48h inconclusive
CCOC(=O)CC(NC(=O)c1ccc(C)cc1)c1ccc(OC)cc1 (stereo not given)	Pf growth 96h inconclusive, Pf growth 48h inconclusive (no result: NS1 function inh)
O=c1c(-c2ccco2)[n+]([O-])c2ccccc2n1OCc1ccccc1[N+](=O)[O-]	none
C/C=C1/C2C=C(C)CC1(N)c1ccc(=O)[nH]c1C2 (stereo not given)	none (no result: SARS PLpro yeast, Pf growth 96h, NS1 function inh, Pf growth 48h)
COc1ccc(C(=O)Nn2cnc3ccccc3c2=O)cc1[N+](=O)[O-]	none (no result: Pf growth 48h)
CCOC(=O)C1=C(CN2c3ccccc3CC2C)NC(=O)NC1c1ccccc1 (stereo not given)	Pf growth 96h inconclusive, Pf growth 48h inconclusive
COc1ccc(NC(=O)COc2coc(CN3c4ccccc4CC3C)cc2=O)cc1 (stereo not given)	Pf growth 96h 8.28µM, Pf growth 48h inconclusive (no result: CHX counter, Shiga inhibitor, NS1 function inh)
COc1cc(C)c(NC(=S)Nc2ccc(C)c(Cl)c2)cc1OC	none
O=C(N/N=C\c1ccc([N+](=O)[O-])o1)c1ccc(O)cc1	Pf growth 48h 2.3µM (no result: SARS PLpro yeast, CHX counter, Shiga inhibitor, NS1 function inh)
CCN(c1ccccc1)c1nc2ccsc2c(=O)s1	CHX counter 23.0
O=C(OCC(=O)N1CCN(c2ccccc2)CC1)c1ccc(Cl)nc1	none (no result: CHX counter, Shiga inhibitor, NS1 function inh)
CC1CN(C(=O)c2ccccc2OCc2ccccc2Cl)CC(C)O1 (stereo not given)	Pf growth 96h inconclusive, Pf growth 48h inconclusive (no result: CHX counter, Shiga inhibitor, NS1 function inh)
COc1ccc(C(=O)Nc2cc(Cl)ccc2N2CCOCC2)cc1S(=O)(=O)N1CCOCC1	Pf growth 96h inconclusive, Pf growth 48h 10.4µM (no result: CHX counter, Shiga inhibitor, NS1 function inh)
COc1ccccc1N1CCN(S(=O)(=O)c2cc3[nH]c(=O)c(=O)[nH]c3cc2C)CC1	Pf growth 96h inconclusive, Pf growth 48h 9.3µM

Compound activity as filed in PubChem BioAssay.
